# Experimental data: the supplement of paper PMC6992640
# ± gives the standard deviation of the averaged measurements.
# Legend:
# [1] = tested on: WHIM30 (cells of a triple-negative basal-like breast cancer xenograft); assay: cell viability (% of vehicle); higher = less cytotoxic; details: 10 µM; 72 h;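 further: PDX cells carrying CMV promoter-driven luciferase, viability read as total photon flux per second by IVIS imaging following D-luciferin, vehicle control 0.1% DMSO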
# [2] = tested on: HCI01 (cells of a triple-negative basal-like breast cancer xenograft); assay: cell viability of combination (% of vehicle); higher = less cytotoxic; details: 1 µM; 72 h; partner dose: 10 nM
# Description: (§1)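 PDX cells were treated for 72 h with each drug at 1 µM plus carfilzomib (10 nM; 100 nM for WHIM2). Luciferase viability is expressed as percent of vehicle.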
# [3] = tested on: UCD52 (cells of a triple-negative basal-like breast cancer xenograft); assay: as above; details: 1 µM; 72 h; partner dose: 10 nM
# Description: as §1
Structure (SMILES),cell viability [1],cell viability of combination [2],cell viability of combination [3]
O=C(Nc1nc2cccc(-c3ccc(CN4CCS(=O)(=O)CC4)cc3)n2n1)C1CC1,147 ± 9.8,–,–
CC(=Cc1ccccc1)C=C1SC(=S)N(CC(=O)O)C1=O [Epalrestat],134 ± 29,–,–
Clc1ccc(CSC(Cn2ccnc2)c2ccc(Cl)cc2Cl)cc1.O=[N+]([O-])O (stereo not given) [Sulconazole Nitrate] + CC(C)C[C@H](NC(=O)[C@H](CCc1ccccc1)NC(=O)CN1CCOCC1)C(=O)N[C@@H](Cc1ccccc1)C(=O)N[C@@H](CC(C)C)C(=O)[C@@]1(C)CO1 [Carfilzomib],–,93.5,62.1
CCc1c(Cl)c(O)c(Cl)c(O)c1C(=O)OC1C(C)OC(OCC2=CC=CCC(O)C(C)=CC(CC)C(OC3OC(C)(C)C(OC(=O)C(C)C)C(O)C3O)C(C)=CC(C)=CCC(C(C)O)OC2=O)C(OC)C1O (stereo not given) [Fidaxomicin] + CC(C)C[C@H](NC(=O)[C@H](CCc1ccccc1)NC(=O)CN1CCOCC1)C(=O)N[C@@H](Cc1ccccc1)C(=O)N[C@@H](CC(C)C)C(=O)[C@@]1(C)CO1 [Carfilzomib],–,92.5,62.7
Clc1ccc(C(Cn2ccnc2)OCc2ccc(Sc3ccccc3)cc2)c(Cl)c1.O=[N+]([O-])O (stereo not given) [Fenticonazole Nitrate] + CC(C)C[C@H](NC(=O)[C@H](CCc1ccccc1)NC(=O)CN1CCOCC1)C(=O)N[C@@H](Cc1ccccc1)C(=O)N[C@@H](CC(C)C)C(=O)[C@@]1(C)CO1 [Carfilzomib],–,83.9,65.2
COc1cccc2c1C(=O)c1c(O)c3c(c(O)c1C2=O)CC(O)(C(=O)CO)CC3OC1CC(N)C(O)C(C)O1.Cl (stereo not given) [Doxorubicin (Adriamycin) HCl] + CC(C)C[C@H](NC(=O)[C@H](CCc1ccccc1)NC(=O)CN1CCOCC1)C(=O)N[C@@H](Cc1ccccc1)C(=O)N[C@@H](CC(C)C)C(=O)[C@@]1(C)CO1 [Carfilzomib],–,60.9,30.2
CCN(CC)CCNC(=O)c1c(C)[nH]c(C=C2C(=O)Nc3ccc(F)cc32)c1C.O=C(O)CC(O)C(=O)O [Sunitinib malate] + CC(C)C[C@H](NC(=O)[C@H](CCc1ccccc1)NC(=O)CN1CCOCC1)C(=O)N[C@@H](Cc1ccccc1)C(=O)N[C@@H](CC(C)C)C(=O)[C@@]1(C)CO1 [Carfilzomib],–,67.2,61.5
COc1ccc2cc1Oc1ccc(cc1)CC1c3c(cc4c(c3Oc3cc5c(cc3OC)CCN(C)C5C2)OCO4)CCN1C (stereo not given) [Cepharanthine] + CC(C)C[C@H](NC(=O)[C@H](CCc1ccccc1)NC(=O)CN1CCOCC1)C(=O)N[C@@H](Cc1ccccc1)C(=O)N[C@@H](CC(C)C)C(=O)[C@@]1(C)CO1 [Carfilzomib],–,76.2,45.8
COCCOC(=O)C1=C(C)NC(C)=C(C(=O)OCC=Cc2ccccc2)C1c1cccc([N+](=O)[O-])c1 (stereo not given) [Cilnidipine] + CC(C)C[C@H](NC(=O)[C@H](CCc1ccccc1)NC(=O)CN1CCOCC1)C(=O)N[C@@H](Cc1ccccc1)C(=O)N[C@@H](CC(C)C)C(=O)[C@@]1(C)CO1 [Carfilzomib],–,104,63.2
CNCCCC12CCC(c3ccccc31)c1ccccc12.Cl [Maprotiline HCl] + CC(C)C[C@H](NC(=O)[C@H](CCc1ccccc1)NC(=O)CN1CCOCC1)C(=O)N[C@@H](Cc1ccccc1)C(=O)N[C@@H](CC(C)C)C(=O)[C@@]1(C)CO1 [Carfilzomib],–,76.5,55.5
CN1CCC(COc2cnc(-c3cccc(Cn4nc(-c5cccc(C#N)c5)ccc4=O)c3)nc2)CC1 + CC(C)C[C@H](NC(=O)[C@H](CCc1ccccc1)NC(=O)CN1CCOCC1)C(=O)N[C@@H](Cc1ccccc1)C(=O)N[C@@H](CC(C)C)C(=O)[C@@]1(C)CO1 [Carfilzomib],–,80.4,57
CCOc1nc2cccc(C(=O)OC(C)OC(=O)OC3CCCCC3)c2n1Cc1ccc(-c2ccccc2-c2nn[nH]n2)cc1 (stereo not given) [Candesartan Cilexetil] + CC(C)C[C@H](NC(=O)[C@H](CCc1ccccc1)NC(=O)CN1CCOCC1)C(=O)N[C@@H](Cc1ccccc1)C(=O)N[C@@H](CC(C)C)C(=O)[C@@]1(C)CO1 [Carfilzomib],–,77.5,61.4
CS(=O)(=O)CCNCc1ccc(-c2ccc3ncnc(Nc4ccc(OCc5cccc(F)c5)c(Cl)c4)c3c2)o1.Cc1ccc(S(=O)(=O)O)cc1.Cc1ccc(S(=O)(=O)O)cc1 [Lapatinib Ditosylate] + CC(C)C[C@H](NC(=O)[C@H](CCc1ccccc1)NC(=O)CN1CCOCC1)C(=O)N[C@@H](Cc1ccccc1)C(=O)N[C@@H](CC(C)C)C(=O)[C@@]1(C)CO1 [Carfilzomib],–,69.5,47.7
COc1cc2c(Oc3ccc4[nH]c(C)cc4c3F)ncnc2cc1OCCCN1CCCC1 [Cediranib (AZD217)] + CC(C)C[C@H](NC(=O)[C@H](CCc1ccccc1)NC(=O)CN1CCOCC1)C(=O)N[C@@H](Cc1ccccc1)C(=O)N[C@@H](CC(C)C)C(=O)[C@@]1(C)CO1 [Carfilzomib],–,80.6,31.6
COc1cc(Nc2c(C#N)cnc3cc(OCCCN4CCN(C)CC4)c(OC)cc23)c(Cl)cc1Cl [Bosutinib (SKI-606)] + CC(C)C[C@H](NC(=O)[C@H](CCc1ccccc1)NC(=O)CN1CCOCC1)C(=O)N[C@@H](Cc1ccccc1)C(=O)N[C@@H](CC(C)C)C(=O)[C@@]1(C)CO1 [Carfilzomib],–,70.1,35.3
CC(C)(C)Cn1c(N)nc2ccc(-c3[nH]c(C(C)(C)C)nc3-c3ccc(F)cc3)nc21.CS(=O)(=O)O.CS(=O)(=O)O + CC(C)C[C@H](NC(=O)[C@H](CCc1ccccc1)NC(=O)CN1CCOCC1)C(=O)N[C@@H](Cc1ccccc1)C(=O)N[C@@H](CC(C)C)C(=O)[C@@]1(C)CO1 [Carfilzomib],–,61.9,29.3
CC(C)Nc1cc(-c2c[nH]c(C(=O)NC(CO)c3cccc(Cl)c3)c2)c(Cl)cn1 (stereo not given) + CC(C)C[C@H](NC(=O)[C@H](CCc1ccccc1)NC(=O)CN1CCOCC1)C(=O)N[C@@H](Cc1ccccc1)C(=O)N[C@@H](CC(C)C)C(=O)[C@@]1(C)CO1 [Carfilzomib],–,94,48.9
CN1CCN(CCOc2cc(OC3CCOCC3)c3c(Nc4c(Cl)ccc5c4OCO5)ncnc3c2)CC1 [Saracatinib (AZD0530)] + CC(C)C[C@H](NC(=O)[C@H](CCc1ccccc1)NC(=O)CN1CCOCC1)C(=O)N[C@@H](Cc1ccccc1)C(=O)N[C@@H](CC(C)C)C(=O)[C@@]1(C)CO1 [Carfilzomib],–,66.1,39.3
CS(=O)(=O)O.Cc1c(O)cccc1C(=O)NC(CSc1ccccc1)C(O)CN1CC2CCCCC2CC1C(=O)NC(C)(C)C (stereo not given) [Nelfinavir Mesylate] + CC(C)C[C@H](NC(=O)[C@H](CCc1ccccc1)NC(=O)CN1CCOCC1)C(=O)N[C@@H](Cc1ccccc1)C(=O)N[C@@H](CC(C)C)C(=O)[C@@]1(C)CO1 [Carfilzomib],–,80.3,57.2
COc1cc2nccc(Oc3ccc(NC(=O)Nc4cc(C)on4)c(Cl)c3)c2cc1OC [Tivozanib (AV-951)] + CC(C)C[C@H](NC(=O)[C@H](CCc1ccccc1)NC(=O)CN1CCOCC1)C(=O)N[C@@H](Cc1ccccc1)C(=O)N[C@@H](CC(C)C)C(=O)[C@@]1(C)CO1 [Carfilzomib],–,97.5,48.9
N.N.O=C([O-])C1(C(=O)[O-])CCC1.[Pt+2] [Carboplatin] + CC(C)C[C@H](NC(=O)[C@H](CCc1ccccc1)NC(=O)CN1CCOCC1)C(=O)N[C@@H](Cc1ccccc1)C(=O)N[C@@H](CC(C)C)C(=O)[C@@]1(C)CO1 [Carfilzomib],–,81.2,70.6
